# Test results from paper PMC7862700, “An all-to-all approach to the identification of sequence-specific readers for epigenetic DNA modifications on cytosine”.
# Experiments:
# Assay in all cases: DAPPL (digital affinity profiling via proximity ligation, sequencing); 10 mM Tris-HCl pH 7.5, 50 mM NaCl, 1 mM DTT, 4% glycerol, room temperature, 30 min; GST-TFs on glutathione beads, 16-mer random dsDNA library, 0.1% formaldehyde crosslink after washing; high values mean tight binding
# FLI1 = molecular target: T1, FLI1 (Homo sapiens, UniProt Q01543 1-452); conditions: protein: recombinant; tags: N-terminal GST; dsDNA, one strand shown
# T1 sequence: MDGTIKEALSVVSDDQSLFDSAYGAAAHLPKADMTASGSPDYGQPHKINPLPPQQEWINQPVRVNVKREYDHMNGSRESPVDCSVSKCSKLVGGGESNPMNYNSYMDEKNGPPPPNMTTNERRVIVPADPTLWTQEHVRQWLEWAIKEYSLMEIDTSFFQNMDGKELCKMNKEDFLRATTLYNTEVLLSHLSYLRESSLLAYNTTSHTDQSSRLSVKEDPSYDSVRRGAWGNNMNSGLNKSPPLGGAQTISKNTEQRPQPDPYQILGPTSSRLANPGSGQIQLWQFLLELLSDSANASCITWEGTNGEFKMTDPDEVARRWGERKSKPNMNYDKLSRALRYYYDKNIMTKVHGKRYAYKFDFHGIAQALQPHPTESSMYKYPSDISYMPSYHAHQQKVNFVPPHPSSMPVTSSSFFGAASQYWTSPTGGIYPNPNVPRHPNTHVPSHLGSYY
# Method in brief: (§1)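 GST fusions of human transcription factors were expressed in yeast and captured with glutathione beads. Once given DNA barcodes and pooled alongside a tag-only sample, they were incubated for 30 min at room temperature with 200 nmole of a random double-stranded 16-mer DNA library in Tris/NaCl/DTT/glycerol buffer, then washed, crosslinked (0.1% formaldehyde), proximity-ligated, PCR-amplified and sequenced on an Illumina NextSeq500. The binding signal of each hexamer is its read frequency for a factor divided by its frequency for the tag-only sample.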
# ELK1 = molecular target: T2, ELK1 (Homo sapiens, UniProt P19419 1-428); conditions: protein: recombinant; tags: N-terminal GST; dsDNA, one strand shown
# T2 sequence: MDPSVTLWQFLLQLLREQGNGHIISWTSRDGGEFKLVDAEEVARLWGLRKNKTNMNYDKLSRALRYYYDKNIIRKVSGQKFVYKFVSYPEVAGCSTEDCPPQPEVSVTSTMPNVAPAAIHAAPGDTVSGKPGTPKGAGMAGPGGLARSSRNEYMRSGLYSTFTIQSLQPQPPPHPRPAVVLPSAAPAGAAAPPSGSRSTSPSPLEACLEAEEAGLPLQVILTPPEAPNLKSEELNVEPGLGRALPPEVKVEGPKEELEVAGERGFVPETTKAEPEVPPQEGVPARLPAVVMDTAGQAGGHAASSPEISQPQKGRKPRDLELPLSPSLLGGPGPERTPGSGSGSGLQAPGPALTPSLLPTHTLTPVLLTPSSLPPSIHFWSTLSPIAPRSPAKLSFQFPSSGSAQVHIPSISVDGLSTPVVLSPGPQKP
# Method in brief: as §1
# GABPA = molecular target: T3, GABPA (Homo sapiens, UniProt Q06546 1-454); conditions: protein: recombinant; tags: N-terminal GST; dsDNA, one strand shown
# T3 sequence: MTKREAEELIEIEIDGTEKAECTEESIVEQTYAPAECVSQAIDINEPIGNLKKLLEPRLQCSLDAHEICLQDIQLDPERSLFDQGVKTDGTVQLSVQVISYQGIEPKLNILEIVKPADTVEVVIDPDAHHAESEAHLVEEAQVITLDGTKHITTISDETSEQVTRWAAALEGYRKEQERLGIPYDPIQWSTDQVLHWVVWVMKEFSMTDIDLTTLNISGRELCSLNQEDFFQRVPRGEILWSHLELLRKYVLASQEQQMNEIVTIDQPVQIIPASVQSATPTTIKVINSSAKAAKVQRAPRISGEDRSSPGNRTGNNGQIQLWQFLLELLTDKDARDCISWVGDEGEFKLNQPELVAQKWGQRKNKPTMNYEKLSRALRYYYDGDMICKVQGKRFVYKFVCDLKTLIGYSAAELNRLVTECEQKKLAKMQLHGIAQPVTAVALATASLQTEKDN
# Method in brief: as §1
# ERG = molecular target: T4, ERG (Homo sapiens, UniProt P11308 1-479); conditions: protein: recombinant; tags: N-terminal GST; dsDNA, one strand shown
# T4 sequence: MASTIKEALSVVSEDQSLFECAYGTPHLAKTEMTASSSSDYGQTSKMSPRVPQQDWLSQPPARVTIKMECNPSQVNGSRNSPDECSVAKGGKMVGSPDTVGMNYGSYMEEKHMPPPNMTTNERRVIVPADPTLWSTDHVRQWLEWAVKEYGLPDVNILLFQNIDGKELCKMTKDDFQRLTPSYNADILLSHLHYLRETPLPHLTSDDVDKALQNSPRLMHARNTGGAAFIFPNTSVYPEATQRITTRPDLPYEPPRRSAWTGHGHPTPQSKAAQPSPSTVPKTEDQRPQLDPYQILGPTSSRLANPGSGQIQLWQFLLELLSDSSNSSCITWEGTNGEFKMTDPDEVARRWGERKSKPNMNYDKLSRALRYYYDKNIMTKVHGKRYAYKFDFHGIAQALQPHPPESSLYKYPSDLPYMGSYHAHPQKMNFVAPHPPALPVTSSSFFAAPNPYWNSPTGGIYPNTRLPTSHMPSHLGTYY
# Method in brief: as §1
# ELF1 = ELF1 (Homo sapiens, UniProt P32519 1-619); conditions: protein: recombinant; tags: N-terminal GST; dsDNA, one strand shown
# ELF1, sequence (P32519 whole entry): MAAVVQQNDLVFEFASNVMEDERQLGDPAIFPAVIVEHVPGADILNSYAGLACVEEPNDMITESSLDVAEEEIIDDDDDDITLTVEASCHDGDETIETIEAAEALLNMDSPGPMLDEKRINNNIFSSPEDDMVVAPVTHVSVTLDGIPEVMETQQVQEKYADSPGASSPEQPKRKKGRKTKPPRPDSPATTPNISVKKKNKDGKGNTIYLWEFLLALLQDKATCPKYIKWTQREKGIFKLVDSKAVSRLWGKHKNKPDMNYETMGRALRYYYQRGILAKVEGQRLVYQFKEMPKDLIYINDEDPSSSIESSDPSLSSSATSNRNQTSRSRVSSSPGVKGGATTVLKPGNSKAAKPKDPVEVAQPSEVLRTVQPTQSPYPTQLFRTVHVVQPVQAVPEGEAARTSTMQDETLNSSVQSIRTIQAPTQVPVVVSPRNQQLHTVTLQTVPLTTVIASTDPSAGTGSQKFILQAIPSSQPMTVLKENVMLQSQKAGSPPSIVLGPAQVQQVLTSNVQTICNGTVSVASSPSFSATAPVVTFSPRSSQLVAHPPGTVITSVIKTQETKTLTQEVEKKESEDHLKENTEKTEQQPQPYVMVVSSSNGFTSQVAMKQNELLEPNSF
# Method in brief: as §1
# EHF = molecular target: T5, EHF (Homo sapiens, UniProt Q9NZC4 1-300); conditions: protein: recombinant; tags: N-terminal GST; dsDNA, one strand shown
# T5 sequence: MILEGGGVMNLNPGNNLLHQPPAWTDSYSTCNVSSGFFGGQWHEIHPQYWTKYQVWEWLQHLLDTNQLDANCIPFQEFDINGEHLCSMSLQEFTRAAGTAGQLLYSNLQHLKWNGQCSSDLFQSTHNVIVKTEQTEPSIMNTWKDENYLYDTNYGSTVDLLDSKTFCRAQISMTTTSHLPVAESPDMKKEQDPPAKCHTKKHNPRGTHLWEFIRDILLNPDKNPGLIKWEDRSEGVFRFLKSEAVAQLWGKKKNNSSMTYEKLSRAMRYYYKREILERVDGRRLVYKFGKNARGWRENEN
# Method in brief: as §1
# SPI1 = SPI1 (Homo sapiens, UniProt P17947 1-270); conditions: protein: recombinant; tags: N-terminal GST; dsDNA, one strand shown
# Method in brief: as §1
# SPIB = SPIB (Homo sapiens, UniProt Q01892 1-262); conditions: protein: recombinant; tags: N-terminal GST; dsDNA, one strand shown
# SPIB, sequence (Q01892 whole entry): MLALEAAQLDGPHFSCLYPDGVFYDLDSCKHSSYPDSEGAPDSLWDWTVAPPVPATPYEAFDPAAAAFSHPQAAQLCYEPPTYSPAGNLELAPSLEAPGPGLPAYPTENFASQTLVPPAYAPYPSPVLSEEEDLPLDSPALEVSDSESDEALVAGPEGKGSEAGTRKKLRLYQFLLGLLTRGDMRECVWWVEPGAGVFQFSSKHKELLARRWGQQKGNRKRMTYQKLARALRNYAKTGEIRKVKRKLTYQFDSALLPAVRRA
# Method in brief: as §1
# ELK3 = molecular target: T6, ELK3 (Homo sapiens, UniProt P41970 1-407); conditions: protein: recombinant; tags: N-terminal GST; dsDNA, one strand shown
# T6 sequence: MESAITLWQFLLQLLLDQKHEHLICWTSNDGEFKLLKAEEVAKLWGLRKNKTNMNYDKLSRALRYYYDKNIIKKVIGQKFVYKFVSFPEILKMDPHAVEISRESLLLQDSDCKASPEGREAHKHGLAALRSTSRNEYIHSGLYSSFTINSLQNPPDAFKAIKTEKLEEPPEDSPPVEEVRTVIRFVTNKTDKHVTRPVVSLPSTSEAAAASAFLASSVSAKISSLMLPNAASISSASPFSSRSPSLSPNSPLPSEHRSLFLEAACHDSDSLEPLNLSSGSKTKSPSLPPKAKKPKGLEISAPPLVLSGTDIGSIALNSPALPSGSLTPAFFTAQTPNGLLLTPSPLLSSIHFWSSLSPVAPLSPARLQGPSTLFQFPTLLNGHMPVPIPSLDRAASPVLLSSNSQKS
# Method in brief: as §1
# FEV = molecular target: T7, FEV (Homo sapiens, UniProt Q99581 1-238); conditions: protein: recombinant; tags: N-terminal GST; dsDNA, one strand shown
# T7 sequence: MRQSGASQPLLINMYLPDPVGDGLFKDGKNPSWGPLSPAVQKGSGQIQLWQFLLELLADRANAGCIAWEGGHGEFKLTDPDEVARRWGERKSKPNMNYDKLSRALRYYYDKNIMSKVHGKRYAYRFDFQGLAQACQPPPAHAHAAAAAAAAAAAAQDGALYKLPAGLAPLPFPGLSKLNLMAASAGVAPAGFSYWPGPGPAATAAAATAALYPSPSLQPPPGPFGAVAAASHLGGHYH
# Method in brief: as §1
# ETV5 = ETV5 (Homo sapiens, UniProt P41161 1-510); conditions: protein: recombinant; tags: N-terminal GST; dsDNA, one strand shown
# ETV5, sequence (P41161 whole entry): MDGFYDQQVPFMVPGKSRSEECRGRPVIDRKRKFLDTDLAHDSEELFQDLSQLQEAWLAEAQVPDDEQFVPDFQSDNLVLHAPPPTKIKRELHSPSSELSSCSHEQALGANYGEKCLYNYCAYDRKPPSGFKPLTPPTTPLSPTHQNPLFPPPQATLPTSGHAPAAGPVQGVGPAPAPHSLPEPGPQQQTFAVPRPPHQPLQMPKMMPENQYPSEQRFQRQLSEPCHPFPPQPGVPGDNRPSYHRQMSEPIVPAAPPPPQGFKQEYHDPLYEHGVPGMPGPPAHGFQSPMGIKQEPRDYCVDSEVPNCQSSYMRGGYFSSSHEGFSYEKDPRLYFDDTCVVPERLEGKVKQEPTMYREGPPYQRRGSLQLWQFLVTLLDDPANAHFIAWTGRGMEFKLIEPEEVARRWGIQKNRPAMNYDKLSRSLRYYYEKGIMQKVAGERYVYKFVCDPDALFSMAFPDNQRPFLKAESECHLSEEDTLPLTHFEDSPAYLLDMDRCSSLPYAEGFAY
# Method in brief: as §1
# HSF1 = HSF1 (Homo sapiens, UniProt Q00613 1-529); conditions: protein: recombinant; tags: N-terminal GST; chain copies: 3; dsDNA, one strand shown
# HSF1, sequence (Q00613 whole entry): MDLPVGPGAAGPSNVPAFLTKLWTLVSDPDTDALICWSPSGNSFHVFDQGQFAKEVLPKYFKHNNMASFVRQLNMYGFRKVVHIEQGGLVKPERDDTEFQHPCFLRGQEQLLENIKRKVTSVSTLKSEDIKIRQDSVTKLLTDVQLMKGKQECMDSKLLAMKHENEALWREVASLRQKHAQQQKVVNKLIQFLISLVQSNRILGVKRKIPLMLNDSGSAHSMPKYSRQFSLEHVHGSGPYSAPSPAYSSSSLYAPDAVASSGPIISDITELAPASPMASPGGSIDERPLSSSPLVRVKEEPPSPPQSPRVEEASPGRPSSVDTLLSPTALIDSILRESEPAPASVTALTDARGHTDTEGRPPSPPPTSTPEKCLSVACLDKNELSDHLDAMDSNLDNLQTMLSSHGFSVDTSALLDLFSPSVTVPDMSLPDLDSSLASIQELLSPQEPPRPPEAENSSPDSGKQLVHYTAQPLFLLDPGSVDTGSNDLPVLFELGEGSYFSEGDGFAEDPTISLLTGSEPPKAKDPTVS
# Method in brief: as §1
# SPIC = molecular target: T8, SPIC (Homo sapiens, UniProt Q8N5J4 1-248); conditions: protein: recombinant; tags: N-terminal GST; dsDNA, one strand shown
# T8 sequence: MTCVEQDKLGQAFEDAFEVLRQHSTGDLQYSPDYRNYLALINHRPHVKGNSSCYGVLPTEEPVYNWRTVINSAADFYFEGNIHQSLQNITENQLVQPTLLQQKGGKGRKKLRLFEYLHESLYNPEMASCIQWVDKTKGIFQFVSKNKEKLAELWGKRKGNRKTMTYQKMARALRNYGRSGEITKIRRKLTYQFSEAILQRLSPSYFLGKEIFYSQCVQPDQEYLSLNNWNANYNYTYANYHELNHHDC
# Method in brief: as §1
# ELF4 = ELF4 (Homo sapiens, UniProt Q99607 1-663); conditions: protein: recombinant; tags: N-terminal GST; dsDNA, one strand shown
# ELF4, sequence (Q99607 whole entry): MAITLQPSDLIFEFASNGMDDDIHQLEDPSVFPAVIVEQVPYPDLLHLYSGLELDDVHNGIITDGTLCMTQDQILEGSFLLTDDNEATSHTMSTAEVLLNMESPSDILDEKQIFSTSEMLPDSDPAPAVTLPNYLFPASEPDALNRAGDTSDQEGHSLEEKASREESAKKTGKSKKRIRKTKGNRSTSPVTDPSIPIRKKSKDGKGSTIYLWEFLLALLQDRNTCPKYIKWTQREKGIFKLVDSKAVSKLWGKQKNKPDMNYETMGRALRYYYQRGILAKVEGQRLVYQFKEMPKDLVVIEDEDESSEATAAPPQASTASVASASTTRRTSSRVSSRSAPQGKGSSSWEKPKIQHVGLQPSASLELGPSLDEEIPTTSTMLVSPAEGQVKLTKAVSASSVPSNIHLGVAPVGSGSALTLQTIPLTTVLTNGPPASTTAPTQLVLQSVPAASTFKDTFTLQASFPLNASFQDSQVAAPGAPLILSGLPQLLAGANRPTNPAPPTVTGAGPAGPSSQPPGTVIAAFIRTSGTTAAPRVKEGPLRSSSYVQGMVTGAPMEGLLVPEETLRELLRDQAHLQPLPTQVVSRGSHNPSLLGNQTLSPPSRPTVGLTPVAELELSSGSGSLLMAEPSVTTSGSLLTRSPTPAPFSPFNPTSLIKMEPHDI
# Method in brief: as §1
# ELK4 = molecular target: T9, ELK4 (Homo sapiens, UniProt P28324-2 1-405); conditions: protein: recombinant; tags: N-terminal GST; dsDNA, one strand shown
# T9 sequence: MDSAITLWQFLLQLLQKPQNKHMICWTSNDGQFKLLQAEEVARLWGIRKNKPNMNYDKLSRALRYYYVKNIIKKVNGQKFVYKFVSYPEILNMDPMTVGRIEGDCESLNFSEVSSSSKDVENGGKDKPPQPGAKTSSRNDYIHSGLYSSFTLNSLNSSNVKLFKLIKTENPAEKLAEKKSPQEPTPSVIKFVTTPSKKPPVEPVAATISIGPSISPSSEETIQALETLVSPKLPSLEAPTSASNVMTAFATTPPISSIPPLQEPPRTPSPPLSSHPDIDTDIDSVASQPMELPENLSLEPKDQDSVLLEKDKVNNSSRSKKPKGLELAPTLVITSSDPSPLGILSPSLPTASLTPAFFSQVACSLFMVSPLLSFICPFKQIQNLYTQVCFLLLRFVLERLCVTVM
# Method in brief: as §1
# ETV2 = molecular target: T10, ETV2 (Homo sapiens, UniProt O00321 1-342); conditions: protein: recombinant; tags: N-terminal GST; dsDNA, one strand shown
# T10 sequence: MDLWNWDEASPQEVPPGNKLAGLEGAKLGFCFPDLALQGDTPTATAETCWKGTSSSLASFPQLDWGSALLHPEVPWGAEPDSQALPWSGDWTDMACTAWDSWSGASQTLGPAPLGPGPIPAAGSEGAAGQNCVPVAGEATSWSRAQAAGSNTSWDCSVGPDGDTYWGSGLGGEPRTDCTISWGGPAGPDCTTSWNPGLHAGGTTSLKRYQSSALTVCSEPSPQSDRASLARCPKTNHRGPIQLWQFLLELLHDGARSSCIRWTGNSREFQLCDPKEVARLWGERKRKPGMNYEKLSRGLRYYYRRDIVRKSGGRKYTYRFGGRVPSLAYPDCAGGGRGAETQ
# Method in brief: as §1
# ELF3 = molecular target: T11, ELF3 (Homo sapiens, UniProt P78545 1-371); conditions: protein: recombinant; tags: N-terminal GST; dsDNA, one strand shown
# T11 sequence: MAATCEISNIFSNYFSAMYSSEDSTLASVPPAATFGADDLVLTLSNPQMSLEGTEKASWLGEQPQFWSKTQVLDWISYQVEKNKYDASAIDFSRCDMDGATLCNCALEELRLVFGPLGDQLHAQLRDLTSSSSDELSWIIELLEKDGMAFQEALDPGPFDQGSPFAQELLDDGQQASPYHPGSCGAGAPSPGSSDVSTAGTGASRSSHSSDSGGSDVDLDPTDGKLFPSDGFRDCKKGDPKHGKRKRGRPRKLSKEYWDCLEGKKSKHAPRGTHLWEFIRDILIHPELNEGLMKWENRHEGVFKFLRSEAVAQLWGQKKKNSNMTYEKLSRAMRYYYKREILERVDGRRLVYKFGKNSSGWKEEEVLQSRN
# Method in brief: as §1
# CRX = CRX (Homo sapiens, UniProt O43186 1-299); conditions: protein: recombinant; tags: N-terminal GST; dsDNA, one strand shown
# CRX, sequence (O43186 whole entry): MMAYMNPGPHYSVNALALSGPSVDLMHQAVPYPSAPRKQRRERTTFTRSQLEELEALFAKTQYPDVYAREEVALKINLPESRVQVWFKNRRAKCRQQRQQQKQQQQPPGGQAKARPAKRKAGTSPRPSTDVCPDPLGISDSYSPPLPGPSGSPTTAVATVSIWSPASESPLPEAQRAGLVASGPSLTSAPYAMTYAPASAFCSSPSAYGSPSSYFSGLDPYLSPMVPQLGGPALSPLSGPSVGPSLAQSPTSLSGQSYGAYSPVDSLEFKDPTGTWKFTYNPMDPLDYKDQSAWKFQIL
# Method in brief: as §1
# ETV1 = ETV1 (Homo sapiens, UniProt P50549 1-477); conditions: protein: recombinant; tags: N-terminal GST; dsDNA, one strand shown
# ETV1, sequence (P50549 whole entry): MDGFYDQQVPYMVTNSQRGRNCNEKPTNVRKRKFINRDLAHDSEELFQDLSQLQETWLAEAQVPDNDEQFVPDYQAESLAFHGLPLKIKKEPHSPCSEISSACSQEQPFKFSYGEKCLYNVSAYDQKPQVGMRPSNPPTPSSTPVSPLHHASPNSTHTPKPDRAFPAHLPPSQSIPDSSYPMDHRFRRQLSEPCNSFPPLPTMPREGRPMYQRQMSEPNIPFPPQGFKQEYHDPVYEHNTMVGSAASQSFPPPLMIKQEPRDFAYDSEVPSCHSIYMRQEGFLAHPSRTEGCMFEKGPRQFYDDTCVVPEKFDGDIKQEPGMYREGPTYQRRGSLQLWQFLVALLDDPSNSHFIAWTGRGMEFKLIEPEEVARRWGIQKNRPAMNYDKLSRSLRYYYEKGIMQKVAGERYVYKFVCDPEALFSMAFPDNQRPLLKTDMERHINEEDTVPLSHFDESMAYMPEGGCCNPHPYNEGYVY
# Method in brief: as §1
sequence,measurement,setting,value
TTTTCC,binding signal,FLI1,"1.9 fold enrichment (6-mer frequency, TF over GST control)"
same,binding signal,ELK1,"1.68 fold enrichment (6-mer frequency, TF over GST control)"
same,binding signal,GABPA,"1.71 fold enrichment (6-mer frequency, TF over GST control)"
same,binding signal,ERG,"1.76 fold enrichment (6-mer frequency, TF over GST control)"
same,binding signal,ELF1,"1.6 fold enrichment (6-mer frequency, TF over GST control)"
same,binding signal,EHF,"1.76 fold enrichment (6-mer frequency, TF over GST control)"
same,binding signal,SPI1,"1.75 fold enrichment (6-mer frequency, TF over GST control)"
same,binding signal,SPIB,"1.79 fold enrichment (6-mer frequency, TF over GST control)"
same,binding signal,ELK3,"1.82 fold enrichment (6-mer frequency, TF over GST control)"
same,binding signal,FEV,"1.74 fold enrichment (6-mer frequency, TF over GST control)"
same,binding signal,ETV5,"1.92 fold enrichment (6-mer frequency, TF over GST control)"
same,binding signal,HSF1,"1.73 fold enrichment (6-mer frequency, TF over GST control)"
same,binding signal,SPIC,"1.72 fold enrichment (6-mer frequency, TF over GST control)"
same,binding signal,ELF4,"1.84 fold enrichment (6-mer frequency, TF over GST control)"
same,binding signal,ELK4,"1.62 fold enrichment (6-mer frequency, TF over GST control)"
same,binding signal,ETV2,"1.88 fold enrichment (6-mer frequency, TF over GST control)"
same,binding signal,ELF3,"1.89 fold enrichment (6-mer frequency, TF over GST control)"
same,binding signal,CRX,"1.44 fold enrichment (6-mer frequency, TF over GST control)"
same,binding signal,ETV1,"1.65 fold enrichment (6-mer frequency, TF over GST control)"
